Counter-ions that a name gives are not always drawn. A number with no mark means an inactive call.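 Rule for the calls: active = AUC significantly below DMSO controls by Student t-fit with adjusted P under 0.01; inactive = not significantly reduced.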

The subject of the test is Haemophilus parainfluenzae. As to the kind of experiment: growth AUC normalised to DMSO control (fraction of control); higher = less growth inhibition, active = hit call of the paper. The settings on record: 20 µM. A digest of the protocol: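 Pathogens were passaged twice under anaerobic conditions, then inoculated into pre-reduced mGAM plates at a starting OD578 of 0.01, with compound at 20 μM and 1% DMSO, and sealed with breathable membranes. For Haemophilus parainfluenzae, the medium was supplemented with hemin and NAD. OD578 was read every hour for 24 h in three biological replicates. Growth-curve AUC was calculated by the trapezoidal rule up to the exponential-to-stationary transition and normalised to DMSO controls on the same plate.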
For the compound `CN1C2CCCC1CC(NC(=O)c1nn(C)c3ccccc13)C2` (stereo not given) [Granisetron], the “growth AUC normalised to DMSO control” value is 1.02.

For the compound `Clc1ccc(C(c2ccccc2Cl)C(Cl)Cl)cc1` (stereo not given) [Mitotane], the “growth AUC normalised to DMSO control” value was 1.01.

Consider `OC(CCCN1CCCCC1)(c1ccccc1)c1ccccc1` [Diphenidol hydrochloride], for which the “growth AUC normalised to DMSO control” value is 1.

For the compound `COC(=O)C1=C(C)NC(C)=C(C(=O)OCC(C)C)C1c1ccccc1[N+](=O)[O-]` (stereo not given) [Nisoldipine], the “growth AUC normalised to DMSO control” value was 0.996.

In the case of `CC(C)COCC(CN(Cc1ccccc1)c1ccccc1)N1CCCC1` (stereo not given) [Bepridil hydrochloride], the “growth AUC normalised to DMSO control” value is 0.771.
